The list is not random: actives were taken first. Their share in the collection is about 8%.
LASV entry inh: inhibitors of Lassa virus binding or cell entry | hit rate 1.2% among 300,000 | Potency, µM (top dose mostly 37.9 µM), for the others: at the top dose activity change, negative = inhibition, usual class: inhibitors | Lassa virus pseudotype entry inhibition, cell reporter; calls by dose curve; tested in HEK293 cells; also: potency is read from the fitted curve at half-maximal effect; % is scaled to controls: 0 for no effect and ±100 for the full control effect; nearly all actives have a fitted effect of over 50% in size
HCMV inh: inhibitors of human cytomegalovirus | hit rate 4.5% among 410,000 | activity change, negative = inhibition, % at 57.5 µM | HFF cells, HCMV-luciferase reporter, 72 h; stronger effect = lower value; in the data active = activity change below about -60%; inconclusive = no clear call, values can overlap the other calls; inactive = above about -39%; also: % is scaled to controls: 0 for no effect and ±100 for the full control effect
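Two compound doses tested in HFFs infected with HCMV-luciferase, MOI 1 PFU/cell, 72 h at 37C. Lysate luminescence read with OneGlo; data normalized against buffer-only and 10uM Salinomycin inhibitor controls.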
MARV entry inh: Marburg virus entry inhibition; AID 540276; hit rate 1.8% among 300,000; Potency, µM (highest dose often 37.8 µM), inactives show at the top dose activity change, negative = inhibition, usual class: inhibitors; Marburg virus pseudotyped entry inhibition, cell reporter; calls by dose curve; tested in HEK293 cells; also: potency is read from the fitted curve at half-maximal effect; % is scaled to controls: 0 for no effect and ±100 for the full control effect
FMDV inh: antivirals against foot and mouth disease virus. FMDV antiviral cell-based qHTS. Potency, µM (highest dose often 57.9 µM), inactives show at the highest dose activity change, negative = inhibition, most hits filed as inhibitors. hit rate 1.2% among 410,000; calls by dose curve; tested in HEK293T cells; also: read-out not given here; potency is read from the fitted curve at half-maximal effect; % is scaled to controls: 0 for no effect and ±100 for the full control effect; nearly all actives have a fitted effect of over 45% in size
HCV inh: inhibitors of hepatitis C virus infection. hit rate 3.4% among 340,000. Potency, µM (top dose mostly 41.8 µM), inactives show top-dose activity change, negative = inhibition, usual class: inhibitors. AID 651820. Huh7.5.1 HCVcc-Cre infection, luciferase reporter, 44 h; active = well fitted inhibition curve with a large enough effect; inconclusive = small, poorly fitted or top-dose-only effect, or another doubt; inactive = no such curve, though single readings can be large or run the other way; also: potency is read from the fitted curve at half-maximal effect; % is scaled to controls: 0 for no effect and ±100 for the full control effect
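Antiviral activity was scored by luciferase reporter output from cells infected with HCVcc-Cre (~0.5 moi) in presence of compound, 44 h infection period, cells seeded 1,000/well 4 h prior.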
SARS PLpro yeast: blocks SARS-CoV papain-like protease in a yeast assay | S. cerevisiae expressing SARS-CoV PLpro, growth rescue | Potency, µM (series often up to 32.9 µM), for inactives: at the top dose activity, positive = growth rescue, hits mostly activators | hit rate 0.19% among 330,000 | AID 485353; calls by dose curve; also: potency is read from the fitted curve at half-maximal effect; 0% is about no effect; nearly all actives have a fitted effect of over 55% in size
* marks the source's active call; other numbers are inactive results; ? = inconclusive; . = not tested or not shown; [ ] = another dose, or the depositor's remark.

SMILES	LASV entry inh	HCMV inh	MARV entry inh	FMDV inh	HCV inh	SARS PLpro yeast
Cc1ccc(-n2nnc(-c3nsc(NC(=O)c4ccccc4C)n3)c2C)cc1Cl	-29%[46.1 µM]	-99*	.	-9%	.	.
COc1ccc(Cl)cc1C(=O)Nc1ccc(NC(=O)c2ccco2)cc1	3%	.	0%	-2%	?	-10%
COc1ccc(C)cc1NC(=O)C(CCSC)NS(=O)(=O)c1ccc2c(c1)oc(=O)n2C (stereo not given)	4%[46.1 µM]	0	.	0%	.	.
OCCNc1ncnc2c1c(-c1ccccc1)c(-c1ccccc1)n2Cc1ccco1	?	-63*	?	-4%	?	-6%
OCCNCc1cc(Br)ccc1OCc1ccccc1	-20%	-68*	?	-25%	-16%	2%
CC1CCc2sc3ncnc(N4CCOCC4)c3c2C1 (stereo not given)	-3%	?	8%	?	10µM*	-5%
Cc1ccc(CN2c3ccccc3-c3nc(SCC(=O)NCCc4ccccc4)ncc3S2(=O)=O)cc1	-7%[46.1 µM]	6	.	-10%	.	.
CCOC(=O)NC(=S)Nc1cccc(C)n1	.	-63*	.	-7%	.	.
COc1ccc(-c2nc3c(n2O)CCc2c-3no[n+]2[O-])cc1	.	-68*	.	-3%	11%	0%
N=c1c2c(-c3ccccc3)c(-c3ccccc3)n(Cc3ccco3)c2ncn1Cc1ccccc1	1%	-1	-8%	-9%	-19%	-19%
CC(=O)[C@@]1(C)OC(N)=C(C#N)[C@@H](c2ccccc2)C1(C#N)C#N	.	.	0%	.	.	.
O=C(N/N=C(\CC(=O)c1cccs1)C(F)(F)F)c1ccncc1	?	-76*	?	-11%	?	1%
CC(=O)OC[C@H]1O[C@@H](ON=C2C[C@@H](O)[C@@H](O)[C@@H]3[C@H]4C(=O)N(Cc5ccccc5)C(=O)[C@@H]4CC[C@@H]23)[C@H](OC(C)=O)[C@@H](OC(C)=O)[C@H]1OC(C)=O	?	.	-9%[14.2 µM]	.	.	.
CN=C1CC(SC)=C1c1ccc(C)cc1	?	-19	-23%	32µM*	12%	-27%
CCCNC(=O)C1CCN(Cc2cc3ccccc3n2Cc2ccccc2)CC1	?	-19	.	-29%	.	.
Cc1nc(-c2cccc(NC(=O)c3ccc(-n4nccc4C)cc3)c2)cs1	?	0	-72%	22µM*	10µM*	6%
C[C@H](CO)N1C[C@H](C)[C@H](CN(C)C(=O)Nc2ccc(-c3cccs3)cc2)OCc2cnnn2CCCC1=O	.	-61*	.	-15%	.	.
CO[C@H]1[C@H](NC(=O)c2ccsc2)c2ccccc2C12CCN(Cc1c(O)ccc3ccccc13)CC2	.	.	.	13%	.	.
Cc1ccc(Nc2nccc(N(C)c3ccc4c(C)n(C)nc4c3)n2)cc1S(N)(=O)=O	.	-84*	.	.	.	.
CCc1nc2cc(C(=O)N3CCC[C@H]3C(=O)OC)cc(NC(=O)c3ccccc3OC)c2n1C	.	.	.	-1%	.	.
COc1ccc(OC)c(C2C=C(c3ccc(C)c(C)c3)Nc3nnnn32)c1 (stereo not given)	5µM*	24	?	-26%	?	-8%
N/C(=N\OC(=O)c1ccc(Cl)c([N+](=O)[O-])c1)c1ccccn1	?	-63*	3.2µM*	49%	?	-8%
COc1cc2c(cc1OC)C(COc1cc(C)cc(C)c1)N(C(=O)COc1ccccc1)CC2 (stereo not given)	?	-26	.	?	.	.
COC(=O)c1scc(C#N)c1N/N=C(\C#N)S(=O)(=O)c1ccc(Cl)cc1	?	-97*	?	14µM*	?	1%
COc1ccc(-n2nnc(-c3nsc(NC(=O)c4cccc(C)c4)n3)c2C)cc1OC	-4%[46.1 µM]	-100*	.	?	.	.
SMILES	LASV entry inh	HCMV inh	MARV entry inh	FMDV inh	HCV inh	SARS PLpro yeast
COc1cc(OC)c(NC(=O)CCn2cccn2)cc1Cl	-3%[46.1 µM]	-13	.	-6%	.	.
COc1cc(OC)cc(C(=O)N[C@H](C(=O)OCc2cc(=O)oc3cc(C)ccc23)C(C)C)c1	-1%	1	?	33%	?	9%
Cc1ccc(CCNC(=O)c2ccc(CSCc3ccccc3C)o2)cc1	-25%[46.1 µM]	12	.	-17%	.	.
CCNc1nc(NC(C)(C)C)nc(N2CCCC2)n1	?	-27	3.2µM*	-26%	?	-10%
Cc1ccc(OCC(=O)Nc2c(C(=O)c3ccc(Cl)cc3)oc3ccccc23)cc1C	4%[46.1 µM]	-11	4%[46.1 µM]	-2%	.	.
CCC(C)(C)C(=O)Nc1cc([N+](=O)[O-])ccc1F	5%	-18	?	-20%	-3%	14%
Cc1ccc(-c2nc3ccccc3c(=O)n2-c2ccncc2)cc1	-14%	-8	8%	-23%	5%	-14%
COc1ccc(S(=O)(=O)NCC(c2ccco2)N2CCN(c3ccc(F)cc3)CC2)cc1C (stereo not given)	?	-25	.	-25%	.	.
O=C1/C(=C/c2ccccc2O)SC(=S)N1Cc1cccnc1	11%	-78*	-4%	32µM*	-1%	?
Cc1nnc(NC(=O)c2cc(S(=O)(=O)N3CCCCC3)ccc2Cl)s1	21%	0	12%	-17%	11µM*	-4%
CCCCC(=O)Nc1ccc2c(c1)nc(CCN1CCN(c3ccccn3)CC1)n2C	.	-81*	.	-7%	-6%	0%
Cc1ccc(S(=O)(=O)c2cn(C)c3cc(N4CCCCCC4)c(F)cc3c2=O)cc1	-6%[46.1 µM]	-10	.	-27%	.	.
Cc1cc2nc(-c3ccc(OCc4ccccc4F)cc3)cc(C(F)(F)F)n2n1	5%[46.1 µM]	-10	-1%[46.1 µM]	0%	.	.
CN(C)CCNC(=O)C1CCN(Cc2cc3ccccc3n2Cc2ccccc2)CC1	?	-101*	.	.	.	.
CCC(c1ccc(O)c(O)c1)C(CC)c1ccc(O)c(O)c1 (stereo not given)	?	.	?	-18%	13µM*	.
O=C1/C(=C/c2ccc(O)c([N+](=O)[O-])c2)SC(=S)N1Cc1ccccc1	22%[46.1 µM]	-61*	-22%[46.1 µM]	?	8%	-1%
CN1C(=O)CSc2ccc(NC(=O)NCc3cccnc3)cc21	0%	-61*	-16%	.	?	4%
COc1ccc2c(CNC3CCCCCC3)c(C(=O)O)n(Cc3ccc(C)cc3)c2c1	-14%[46.1 µM]	11	.	-16%	.	.
C[C@@H]1CN([C@H](C)CO)C(=O)c2c(c3ccccc3n2C)-c2ccccc2CO[C@H]1CN(C)Cc1ccc(Oc2ccccc2)cc1	.	-19	.	-22%	.	.
